# In PubChem BioAssay (NCI):
# The panel holds about 83,000 compounds, 20% with a hit somewhere; the sample as a whole holds those more often.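 For each line, cells grew in 96-well plates with the test compound present at a single concentration for 48 hours.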 A number with no mark means an inactive call. Calls of active or inactive are those of the source. The calls were made as follows: active = growth percent below 10; inactive = the rest. *1 amine or outer side, *2 acyl side, *3 side chain or, on linkers, in order; H or OH if unused. Where a SMILES comes first, the peptide text is derived from it. Bridges are numbered along the chain shown (N, C = ends). Roman numbers before positions name the chains, in order. [ ]: non-standard residue; d: D form. The star is where a group is joined. Actinocin(1to9) = Cc1c2oc3c(C)ccc(C(=O)[*:2])c3nc-2c(C(=O)[*:1])c(N)c1=O; X5 = CCC(=O)CC1CC(C)CC(C(=O)[*:2])N1[*:1]; NMeV = CN[CH](C(=O)O)C(C)C; X4 = CCCCCCCCC(C)C(=O)*; Aib = CC(C)(N)C(=O)O; X6 = CC(CN(C)CCO)N*; Sar = CNCC(=O)O
# Experiments:
# Experiment in all cases: NCI-60 one-dose screen, 48 h (100 = growth as untreated, 0 = no growth, -100 = all killed)
# Settings in all cases: 10 µM unless noted
# NCI-H23 lung = test system: NCI-H23 lung
# NCI-H226 lung = test system: NCI-H226 lung
# HOP-62 NSCLC = test system: HOP-62 NSCLC
# NCI-H522 lung = test system: NCI-H522 lung
# A549/ATCC NSCLC = test system: A549/ATCC NSCLC
# 786-0 renal = test system: 786-0 renal
# COLO 205 colon = test system: COLO 205 colon
# HOP-92 NSCLC = test system: HOP-92 NSCLC
# NCI-H460 lung = test system: NCI-H460 lung
# NCI-H322M lung = test system: NCI-H322M lung
Structure (SMILES),growth (NCI-H23 lung),growth (NCI-H226 lung),growth (HOP-62 NSCLC),growth (NCI-H522 lung),growth (A549/ATCC NSCLC),growth (786-0 renal),growth (COLO 205 colon),growth (HOP-92 NSCLC),growth (NCI-H460 lung),growth (NCI-H322M lung)
Oc1ccc(Cl)cc1Cc1cc(Cl)ccc1O,-12.5% (active),96.7%,70.6%,5.48% (active),61%,75.5%,110%,,,
Cc1ccc(N2C(=O)C=CC2=O)cc1,106%,90.9%,107%,74.8%,92%,99.1%,83.6%,82.9%,,
Nc1nc2ncc(CNc3ccc(C(=O)NC(CCC(=O)NC(CCC(=O)NC(CCC(=O)NC(CCC(=O)NC(CCC(=O)O)C(=O)O)C(=O)O)C(=O)O)C(=O)O)C(=O)O)cc3)nc2c(=O)[nH]1 (configuration not stated),101%,113%,100%,96.9%,104%,105%,113%,95.3%,,
CN1CSC(=S)N(Cc2ccccc2)C1,83.9%,104%,108%,,107%,100%,113%,69.4%,108%,
O=C1C=CC(O)=CC1=P(c1ccccc1)(c1ccccc1)c1ccccc1,94.6%,88.8%,99.7%,81.8%,,87.9%,105%,,73.6%,
CN(C)c1ccc(C(C#N)(c2ccccc2)c2ccc(N(C)C)cc2)cc1,54.2%,,90.6%,82.2%,49.9%,67.7%,45.2%,54.6%,50.8%,86.8%
Oc1ccc(Nc2ccc3ccccc3c2)cc1,69%,89.2%,57.4%,,55.3%,46.7%,96.1%,55.9%,59.4%,
CC(=O)OC1CC2CCC1(C)C2(C)C (configuration not stated),104%,103%,,,101%,111%,108%,84.1%,105%,
CC(C)c1ccc(C(=O)OC2CCCC2)cc1,100%,,93.1%,103%,117%,107%,103%,80.2%,105%,99.2%
"CCC(C)C1NC(=O)C(NC(=O)c2c3nc4c(C(=O)NC5C(=O)NC(C(C)CC)C(=O)N6CCCC6C(=O)N(C)CC(=O)N(C)C(C(C)C)C(=O)OC5C)ccc(C)c4oc-3c(C)c(=O)c2N)C(C)OC(=O)C(C(C)C)N(C)C(=O)CN(C)C(=O)C2CCCN2C1=O (configuration not stated) (I: TIP[Sar][NMeV] / II: TIP[Sar][NMeV]; ester I:1-I:C, II:1-II:C; linker I:N-II:N via Actinocin(1to9); configuration not given here)",-51.1% (active),-16% (active),-43.6% (active),-45.5% (active),-15.2% (active),-20.8% (active),-67.6% (active),-16.6% (active),-19.6% (active),
O=C(Nc1ccc(Cl)c(Cl)c1)Nc1ccccc1O,64.9%,96.9%,88.8%,26.8%,37.2%,99.6%,85.3%,,79.5%,
Cc1nc([N+](=O)[O-])c(Sc2nncc(-c3ccccc3)n2)n1C,82.1%,80.1%,95.4%,95.2%,95.9%,94%,74.5%,93.1%,110%,
CCCCCCCCC(C)C(=O)N1CCCC1C(=O)N1C(CC(=O)CC)CC(C)CC1C(=O)NC(C)C(=O)NC(C)(C)C(=O)NC(C)(C)C(=O)NC(C(=O)NC(C)C(=O)NC(C)(C)C(=O)NC(C)(C)C(=O)NC(C)CN(C)CCO)C(C)CC (configuration not stated) (X4-P[X5]A[Aib][Aib]IA[Aib][Aib]-X6; configuration not given here),195%,-50.7% (active),-81.5% (active),-62.9% (active),-62% (active),-53.7% (active),-75.9% (active),-23.8% (active),-83.7% (active),
CC(C)Nc1ccc(Nc2ccc(NC(C)C)cc2)cc1,25.9%,51.8%,76.4%,,40.9%,66%,25.8%,72.6%,24.7%,
CCCCCCCCCCCC[n+]1ccccc1 (tested in a mixture with another compound),-2.11% (active),,-24.3% (active),-53% (active),-32.3% (active),-50% (active),,-50.8% (active),0.69% (active),31.9%
CCCCCCCCCCCC(=O)OC(C)C(=O)NCCCC (configuration not stated),97.3%,86%,94%,104%,98.8%,101%,109%,98.1%,105%,
CCCCOS(=O)(=O)c1ccccc1,104%,97.9%,96.9%,111%,116%,101%,134%,122%,115%,
C/C=C/c1cc2c(c(=O)o1)C(=O)[C@@H](O)[C@H](C)O2,77.9%,79.6%,101%,-69% (active),97.2%,78.4%,35.6%,,81.6%,
Cc1cc(C)c(C#N)c(Sc2nc(C)c([N+](=O)[O-])c(C)c2C#N)n1,60.2%,111%,72.8%,,77%,103%,37.8%,-1.8% (active),,
O=C(OC12CC3CC(CC(C3)C1)C2)c1ccc(NCc2cc(O)ccc2O)cc1,-21.9% (active),-63.6% (active),-55.7% (active),-74.7% (active),-21.9% (active),-90% (active),-71.2% (active),-36.9% (active),3.32% (active),
Cc1ccc(NC2=CC(=O)C(=O)c3ccccc32)cc1,-31.2% (active),-67.9% (active),-86.2% (active),,-36.5% (active),34.8%,-68.5% (active),,5.26% (active),
Cc1oc2c(C)c3oc(=O)cc(C)c3cc2c1CCl,84.9%,75.5%,92.3%,54.7%,88.5%,84.2%,83.8%,58.5%,91.8%,
COc1ccc(/C=C2/C(=O)ON=C2C)cc1,112%,,101%,94.2%,103%,105%,104%,93.6%,107%,118%
CN(C)c1ccc(/C=C/c2cc[n+](C)c(/C=C/c3ccc(N(C)C)cc3)c2)cc1,10.5%,34.1%,19.3%,-20.2% (active),14.5%,22.6%,-68.7% (active),,10.6%,
CN(C)c1ccc(/C=C/c2nccc3ccccc23)cc1,81.9%,71.6%,87.9%,,85.6%,103%,91.4%,68.2%,74.3%,
Nc1ccc(-c2ccc(N)c(S(=O)(=O)O)c2)cc1S(=O)(=O)O,112%,,101%,125%,117%,106%,114%,74.4%,117%,116%
Cc1cc2nc(CC(=O)c3ccncc3)c(=O)[nH]c2cc1C,94.2%,87.4%,95%,,98.5%,87.7%,130%,92.8%,95.2%,

Structure (SMILES),growth (NCI-H23 lung),growth (NCI-H226 lung),growth (HOP-62 NSCLC),growth (NCI-H522 lung),growth (A549/ATCC NSCLC),growth (786-0 renal),growth (COLO 205 colon),growth (HOP-92 NSCLC),growth (NCI-H460 lung),growth (NCI-H322M lung)
CCCCCCC1N=C(N)N=C(N)N1c1cccc(Cl)c1 (configuration not stated),6.77% (active),67.7%,34.6%,80.2%,35.4%,21.8%,54.4%,15%,18.4%,
Cc1ccc(Nc2ccc(O)c3c2C(=O)c2c(O)ccc(Nc4ccc(C)cc4)c2C3=O)cc1,101%,95.6%,101%,94.8%,99.1%,102%,108%,,105%,
CCCCCCCCCCCCCCCc1ccc(C(=O)C[n+]2ccccc2)cc1,-62% (active),-6.49% (active),-99% (active),-90.2% (active),-95% (active),,-90.5% (active),-87.1% (active),-80.6% (active),
CN1CCC(CN2c3ccccc3Sc3ccccc32)C1 (configuration not stated),88.9%,111%,91.5%,86.2%,90.7%,69%,84.6%,-0.214% (active),101%,
CCCCCCCCCCCC1N=C(N)N=C(N)N1c1cccc(Br)c1 (configuration not stated),6.58% (active),39.1%,-8.64% (active),,21.7%,4.98% (active),-77.3% (active),,-58.4% (active),
O=C(NNc1ccccc1)OCc1ccccc1,103%,,100%,82.1%,70.7%,78.2%,97.6%,82%,79.5%,67.6%
CN=C(N)N/N=C(\C)c1ccc2c(c1)Cc1ccccc1-2,10.7%,-39.1% (active),-73.3% (active),12.2%,-66.4% (active),-77.9% (active),-100% (active),-8.45% (active),-97.9% (active),
CCCCCCCCCCCC[N+]1(CCCCCCCCCCCC)CCCC(C)C1 (configuration not stated),-91.9% (active),,-96.3% (active),-90.1% (active),-98.6% (active),-98.4% (active),-98.8% (active),-86.5% (active),-90.7% (active),-85.9% (active)
N=C1C=C(N)C(=O)c2ccccc21,-82.3% (active),-63% (active),-94.3% (active),,-71.7% (active),-99.6% (active),-93.7% (active),-38.8% (active),-67.8% (active),
CCCOS(=O)(=O)c1ccccc1,101%,,84.6%,104%,111%,121%,108%,76.1%,,102%
CC(=O)Nc1ccc(C(=O)CCl)cc1,,92.6%,94%,-65.4% (active),98.7%,16.9%,3.3% (active),62%,80.9%,95.5%
O=C(NOC(=O)c1ccccc1)c1ccccc1,107%,,105%,98%,120%,93.9%,117%,101%,97.9%,119%
Cc1ccccc1NC(=O)Cc1csc2[n+]1C(=O)/C(=C/c1ccc([N+](=O)[O-])cc1)S2,93.1%,,86.7%,86.3%,99.8%,93.5%,105%,79.5%,104%,103%
CN(C)c1ccc(/C=C/c2ccnc3ccccc23)cc1,58.6%,,61.8%,-24% (active),24.7%,54.7%,40.6%,27.2%,,97.3%
CC(=O)N1CC(=O)NC1=S,98.3%,,97.7%,92.2%,94.9%,102%,,102%,103%,
CC(CSc1n[nH]c(=S)s1)c1ccccc1 (configuration not stated),106%,,108%,79.3%,103%,111%,105%,101%,114%,118%
C=C(C(N)=O)C(N)C(=O)O (configuration not stated),110%,,110%,100%,107%,92.8%,,,108%,100%
CC(C)=CCCC(C)C1=C(O)C(=O)C(C)=CC1=O (configuration not stated),97%,,125%,-55.5% (active),110%,93.2%,50.3%,,,112%
O=S(=O)(O)c1cnccn1,97.6%,,71.6%,96%,73.9%,97.8%,107%,94.2%,123%,101%
CCc1oc2ccccc2c1C(=O)c1cc(Br)c(O)c(Br)c1,,84%,81.8%,30.8%,66.5%,68.2%,,0.0238% (active),86.9%,118%
Nc1nc(N)c2cc(Sc3cccc(C(F)(F)F)c3)ccc2n1,40.3%,,61.3%,35.4%,12.7%,19.2%,-75.9% (active),28.5%,14.9%,37.1%
O=C(CCl)N(c1ccccc1)c1ccccc1,,102%,105%,-29.7% (active),103%,108%,111%,78.5%,111%,95%
CCC(C)(O)Cc1ccc(Cl)cc1 (configuration not stated),,97.5%,97.1%,99.5%,104%,100%,108%,102%,104%,100%
CCCC[n+]1c(/C=C\c2c(OC)cc(OC)cc2OC)ccc2ccccc21,,9.84% (active),13.8%,-73.4% (active),-22.9% (active),21.5%,-53.3% (active),-20% (active),-43.2% (active),4.8% (active)
CC1(C)OCC(COC(c2ccccc2)(c2ccccc2)c2ccccc2)O1 (configuration not stated),104%,,96.1%,88.8%,86.3%,104%,109%,89.4%,104%,
Cc1cc(C(N)=O)cc(C)c1C(=O)OCCCl,104%,,93.9%,101%,,100%,111%,90.1%,101%,97.2%
COC(=O)c1nc(=S)[nH]c(C(=O)OC)c1C(=O)c1ccc(Cl)c(Cl)c1,103%,,115%,,105%,107%,120%,,111%,107%
